Hit rate of the full screen: of about 38,000 compounds, about 1,200 (3.2%) showed an effect of 50% or more. The median lay at about -58%. This excerpt belongs to a sample that is enriched for strong results.
The compounds below were run on Plasmodium falciparum (assay: Calibr Malaria Delayed Death Assay SOP). Conditions: concentration 4.99e-06 (unit not given; other assays of the set use mol/L).
Assay type: functional, organism-based
Design: scale not given: in the data most compounds retested in dose-response had high values

Compound | Percent Effect [%]
NC1(C(=O)NCC2CCCN(Cc3ccccc3F)C2)CCCC1 (stereo not drawn) | 85.42
COc1cccc([C@@H]2CCN(Cc3cn(C)c4ccccc34)C[C@H]2O)c1 | 77.7
CC(C)N1CCC(CNC(=O)CCc2cc(F)ccc2F)C1 (stereo not drawn) | 6.837
CCC(c1ccc(F)cc1)N1CCn2c(CO)nnc2C1 (stereo not drawn) | -61.64
CC[C@H]1CN2CC[C@H]1C[C@@H]2CNC(=O)Nc1ccccc1 | -66.09
COc1ccc(CNCc2cc(Br)c3c(c2)OCO3)cc1 | -51.11
O=C1CC(c2ccncc2)c2c(c(C(=O)O)cn2-c2ccccc2)N1 (stereo not drawn) | -138.8
O=C(NCC1CC1)[C@@H]1CC[C@@H]2[C@@H](CCN2Cc2ccc(F)c(F)c2)O1.O=C(O)C(F)(F)F | -53.52
Clc1cc(NCc2nccs2)nc2[nH]ccc12 | -79.81
Cc1nc(N2CCCC2)ccc1NCc1ccccn1 | -6.068
COCC(=O)N1CCC(Oc2cccc(C)c2)CC1 | -129.3
O=C(c1ccc[nH]1)N1CCOCC2(CCN(C3CCOCC3)C2)C1 (stereo not drawn) | -29.73
CC(C)Cn1ncc(C(=O)NS(=O)(=O)c2ccccc2)c1C1CC1 | -129.8
COC(=O)c1cc(OCC2CCC2)cc(C(=O)N[C@H](C)C(N)=O)c1 | -189.7
CN(Cc1ccon1)c1nc(-c2ccccn2)nc2c1CCNCC2 | 75.26
Cc1nc2sccn2c1CNc1ccc(C(=O)O)cc1 | -70.26
CN1CCC2(CC1)CC(NC(=O)c1csnn1)c1ccccc1O2.O=C(O)C(F)(F)F (stereo not drawn) | -14.05
CN(Cc1ccco1)C[C@H]1OC[C@@H]2CCN(Cc3nccs3)C[C@@H]21 | 9.527
Cc1ccnc(NC(=O)c2ccc(Br)o2)c1 | -122.7
CC(C)NC(=O)N1CC[C@@H]2CN(S(C)(=O)=O)CCO[C@@H]2C1 | -58.18
I.c1cc2c(cc1C1(CNC3=NCCN3)CCCC1)OCCO2 | 80.88

Compound | Percent Effect [%]
Cn1cc(N2CCCC(NCc3cccc4c3OCCCO4)C2)cn1 (stereo not drawn) | -37.41
CC(=O)Nc1ccc2nc(-c3nccn3C[C@@H]3CCCO3)ccc2c1 | -89.17
CC(C)C(=O)N1CCCC2(CCCN2Cc2cccnc2)C1 (stereo not drawn) | -19.91
Cc1noc(C)c1CN1CCC2(CCN(Cc3cccc(F)c3)CC2)C1.O=C(O)C(F)(F)F.O=C(O)C(F)(F)F | 66.34
CCOC(C)C(=O)N1CCCN(Cc2csc(CC)n2)CC1 (stereo not drawn) | -48.75
COc1ccc(C2(NC(=O)c3ccc(=O)n(C)n3)CCCC2)cc1 | -78.19
CC[C@H]1CN2CC[C@H]1C[C@@H]2CNCc1ccc(OC)cc1 | 6.891
Cn1cc(C[C@H]2[C@H](O)CCN2Cc2ccc3c(c2)OCO3)cn1 | -152.7
COC(=O)CN1Cc2cc3c(cc2NCCC1=O)OCO3 | -54.83
CSCC(=O)N1CCOC(c2nc(C(C)(C)C)n[nH]2)C1 (stereo not drawn) | -128.5
O=C1CCC2(CCN(CC[C@H](O)c3ccccc3)CC2)CN1CCO | -15.36
CN1CC2(CCN(Cc3cccc(C#N)c3)CC2)CC1=O | -15.68
CCn1ccnc1CNCC1CCN(CC(O)c2ccccc2)CC1 (stereo not drawn) | -30.37
CCc1ccccc1OCCN1C[C@@H](NS(C)(=O)=O)[C@H](C(C)C)C1 | 45.03
Cc1cc(C)n(C2CN(CC(=O)N(C)Cc3ccco3)C2)n1 | -70.44
COc1cccc(CN2CCCCCC2c2cccc(C)c2)c1O (stereo not drawn) | 56.55
COc1ncc(C2(O)CCN(Cc3cc(F)cc(F)c3)CC2)c(OC)n1 | -99.52
Cc1cc(N2Cc3cnn(CCO)c3C2)nc(-c2ccccc2O)n1 | -189
CCc1ncc(C(=O)NC(C)(C)C(=O)OC)s1 | -64.84
CCN(CC)S(=O)(=O)NC1CCCc2nc(-c3ccccc3)ncc21 (stereo not drawn) | -18.05
O=C(c1ccc(F)c(F)c1)N1CCCC1CN1CCCC1 (stereo not drawn) | -45.59

Compound | Percent Effect [%]
c1ccc2sc(N3CCCN(c4ncnc5c4CCNC5)CC3)nc2c1 | 85.14
O=C(NCc1ccco1)[C@@H]1CC[C@@H]2[C@@H](CCN2Cc2ccc(F)cc2)O1.O=C(O)C(F)(F)F | 66.38
O=C(NCc1cc2n(n1)CCCNC2)C1(c2ccc(Cl)cc2)CCC1 | -15.95
COC(=O)[C@@H]1Cc2[nH]cnc2CN1Cc1cc2ccccc2o1 | -36.16
O=C(NCCn1ccnc1)c1ccn(-c2ccc(F)cc2)n1 | -157.5
COc1ccc(CN2CCCC(Cn3nc(C)nc3C)C2)cc1F (stereo not drawn) | -17.07
CCc1c(C)sc2c1c(N)nc(=O)n2CCN(C)C | 14.15
COc1c(C)cnc(CN(C)C2CCCCC2)c1C | 76.34
COc1ccccc1N1CCC(CNC(=O)N(C)Cc2ccco2)C1 (stereo not drawn) | -114.8
Cc1cccc(CN2CCn3c(C(=O)N(C)C)cnc3C2)c1 | -123.8
Cc1cccc(CNC(=O)Nc2cc(C(F)(F)F)c[nH]c2=O)n1 | -120.3
CCc1noc(CN2CCCC(Cn3nc(C)nc3C)C2)n1 (stereo not drawn) | -109.5
CC(C)(C)CNC(=O)c1ccc(C(=O)O)cc1 | -149.2
Cc1noc(C)c1C(=O)NCc1cc[nH]n1 | -1.688
Cc1ccc(C(=O)N2CCCCC2CN(C)C)cc1 (stereo not drawn) | -61.09
COc1ccc(C(C)NCc2cscn2)cc1Cn1cccn1 (stereo not drawn) | 71.39
CN(C)CC1CSCCCN1S(=O)(=O)Cc1ccc(C(F)(F)F)cc1 (stereo not drawn) | 9.215
CC(C)c1ccc(C(=O)N2CCOCC2CC(=O)c2ccco2)cn1 (stereo not drawn) | -33.41
COCCN1C(=O)[C@H]2CC[C@@H]1CN(S(=O)(=O)c1cccc(Cl)c1)C2 | -81.8
COC1CCN(C(=O)Nc2ccccc2)CC(=O)N(C)c2ccccc21 (stereo not drawn) | -65.05
CCC(NCc1ccccc1)c1ccccc1OCC(=O)NC (stereo not drawn) | 63.6
